Laboratory results taken from PubChem BioAssay (NCATS).
Inconclusive results are not listed. Calls of active or inactive are those of the source. The call rests on the fitted dose curve; in most records, active means well fitted inhibition curve with a large enough effect; inconclusive means small, poorly fitted or top-dose-only effect; inactive means flat fitted curve, though single readings scatter.

How the values were obtained:
Assay in all cases: qHTS profiling for inhibitors of Plasmodium falciparum proliferation (AID 504749); further: nearly all actives have a fitted effect of over 60% in size
Details in all cases: P. falciparum in erythrocytes, SYBR Green DNA, 72 h; series mostly up to 12.8 µM
CP256 = system: CP256
Procedure, shortened: (§1)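 P. falciparum-infected erythrocytes (0.3% parasitemia, 2.5% hematocrit final) were exposed to compounds for 72 h at 37 C in 5% CO2, then lysed with SYBR Green buffer overnight at room temperature; parasite DNA fluorescence was normalized to artemisinin and DMSO controls.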

CP260 = system: CP260
Procedure, shortened: as §1

CP262 = system: CP262
Procedure, shortened: as §1

CP265 = system: CP265
Procedure, shortened: as §1

CP266 = system: CP266
Procedure, shortened: as §1

CP268 = system: CP268
Procedure, shortened: as §1

CP269 = system: CP269
Procedure, shortened: as §1

CP286 = system: CP286
Procedure, shortened: as §1

CP291 = system: CP291
Procedure, shortened: as §1

CP297 = system: CP297
Procedure, shortened: as §1

CP305 = system: CP305
Procedure, shortened: as §1

CP315 = system: CP315
Procedure, shortened: as §1

CP325 = system: CP325
Procedure, shortened: as §1

CP329 = system: CP329
Procedure, shortened: as §1

CP335 = system: CP335
Procedure, shortened: as §1

DIV14 = system: DIV14
Procedure, shortened: as §1

DIV17 = system: DIV17
Procedure, shortened: as §1

DIV30 = system: DIV30
Procedure, shortened: as §1

Dd2 = system: Dd2
Procedure, shortened: as §1

ECU = system: ECU
Procedure, shortened: as §1

FAB9 = system: FAB9
Procedure, shortened: as §1

GB4 = system: GB4
Procedure, shortened: as §1

HB3 = system: HB3
Procedure, shortened: as §1

ICS = system: ICS
Procedure, shortened: as §1

JCK = system: JCK
Procedure, shortened: as §1

N140 = system: N140
Procedure, shortened: as §1

P93_24 = system: P93_24
Procedure, shortened: as §1

P94_40 = system: P94_40
Procedure, shortened: as §1

PAD = system: PAD
Procedure, shortened: as §1

PC15 = system: PC15
Procedure, shortened: as §1

PC26 = system: PC26
Procedure, shortened: as §1

PC49 = system: PC49
Procedure, shortened: as §1

SC27B = system: SC27B
Procedure, shortened: as §1

TAB109 = system: TAB109
Procedure, shortened: as §1

TAB113 = system: TAB113
Procedure, shortened: as §1

TAB165 = system: TAB165
Procedure, shortened: as §1

W2 = system: W2
Procedure, shortened: as §1

Measured: Potency

O=C(O)[C@@H]1CCCN1
inactive: all assays above
